In PubChem BioAssay AID2528 (National Center for Advancing Translational Sciences (NCATS), 2010):
In all, about 350,000 compounds went through this assay and about 700 (0.2%) were called active. The sample holds actives, similar compounds and a random draw of the others, so the mix is not that of the screen. Calls come from the whole dose curve; as a rule, active = well fitted inhibition curve with a large enough effect; inconclusive = small, poorly fitted or top-dose-only effect; inactive = flat fitted curve, though single readings scatter.

molecular target: RecQ-like DNA helicase BLM (Homo sapiens) (UniProt P54132); assay: qHTS Assay for Inhibitors of Bloom's syndrome helicase (BLM); details: recombinant BLM DNA unwinding, fluorescence dequenching; series mostly up to 56.1 µM; activity change, negative = inhibition: at the top concentration; note: nearly all actives have a fitted effect of over 35% in size;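 for activity change, negative = inhibition: plate controls were vehicle for no effect and no enzyme for full effect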
Sequence (P54132 whole entry, looked up): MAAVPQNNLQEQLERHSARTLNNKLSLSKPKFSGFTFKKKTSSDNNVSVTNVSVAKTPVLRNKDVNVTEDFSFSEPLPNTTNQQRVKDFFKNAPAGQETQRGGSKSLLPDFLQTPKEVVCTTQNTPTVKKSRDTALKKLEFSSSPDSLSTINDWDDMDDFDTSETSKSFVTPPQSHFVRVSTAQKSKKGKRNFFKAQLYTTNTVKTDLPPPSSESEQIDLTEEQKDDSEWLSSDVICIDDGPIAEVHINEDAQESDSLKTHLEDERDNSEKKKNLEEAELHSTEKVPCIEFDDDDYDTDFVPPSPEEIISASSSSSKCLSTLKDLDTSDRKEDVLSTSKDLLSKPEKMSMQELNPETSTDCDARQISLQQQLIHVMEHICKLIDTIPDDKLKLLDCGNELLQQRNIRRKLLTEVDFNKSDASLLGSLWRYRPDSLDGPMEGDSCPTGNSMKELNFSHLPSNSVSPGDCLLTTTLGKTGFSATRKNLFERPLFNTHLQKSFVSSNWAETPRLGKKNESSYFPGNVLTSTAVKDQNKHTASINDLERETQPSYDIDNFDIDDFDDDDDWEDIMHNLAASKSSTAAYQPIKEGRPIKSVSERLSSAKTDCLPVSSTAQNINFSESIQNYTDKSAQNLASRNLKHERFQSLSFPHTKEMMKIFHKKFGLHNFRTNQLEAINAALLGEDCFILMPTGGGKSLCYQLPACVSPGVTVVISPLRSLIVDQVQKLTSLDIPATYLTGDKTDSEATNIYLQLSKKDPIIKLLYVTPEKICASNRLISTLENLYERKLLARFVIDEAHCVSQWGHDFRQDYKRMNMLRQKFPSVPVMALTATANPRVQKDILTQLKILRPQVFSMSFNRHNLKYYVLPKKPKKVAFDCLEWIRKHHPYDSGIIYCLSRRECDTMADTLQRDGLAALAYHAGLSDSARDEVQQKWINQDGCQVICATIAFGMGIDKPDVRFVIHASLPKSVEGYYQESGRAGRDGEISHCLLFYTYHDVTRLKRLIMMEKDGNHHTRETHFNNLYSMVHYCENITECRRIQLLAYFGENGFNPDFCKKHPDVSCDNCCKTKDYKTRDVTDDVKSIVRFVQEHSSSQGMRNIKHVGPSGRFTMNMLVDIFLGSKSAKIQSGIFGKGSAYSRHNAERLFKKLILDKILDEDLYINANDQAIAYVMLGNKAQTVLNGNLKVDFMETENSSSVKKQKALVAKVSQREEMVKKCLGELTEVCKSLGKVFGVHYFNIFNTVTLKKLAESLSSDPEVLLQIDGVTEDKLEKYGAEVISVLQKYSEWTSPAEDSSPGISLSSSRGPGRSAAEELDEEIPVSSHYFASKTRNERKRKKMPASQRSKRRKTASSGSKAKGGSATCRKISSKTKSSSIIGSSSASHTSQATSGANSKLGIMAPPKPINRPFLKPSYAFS
Potency is the fitted concentration of half-maximal effect.

SMILES | activity change, negative = inhibition | Potency
CC1(C)N=C(SCc2ccccc2Cl)c2ccccc2N1 | -0.452% (inactive) | –
Oc1ccc(N=Cc2sc3ccccc3c2Cl)cc1 | – | 20 µM (active)
Oc1c(C(c2ccc(F)cc2)N2CCN(Cc3ccccc3)CC2)sc2nc(-c3ccco3)nn12 (configuration not stated) | -2.07% (inactive) | –
COc1cccc(S(=O)(=O)NCc2ccc(C(=O)NCc3ccccn3)cc2)c1 | 0.376% (inactive) | –
CN1C(=O)CN2CCc3ccccc3C2c2cc(Cl)ccc21 (configuration not stated) | 3.82% (inactive) | –
COc1ccc(-c2nc3ccc(C(=O)NCc4ccc(C)cc4)cc3nc2-c2ccc(OC)cc2)cc1 | -3.72% (inactive) | –
CO[C@H]1COC(=O)[C@@H](C)NC(=O)C/C=C\[C@@H](C)[C@H](OC)COC(=O)C/C=C\[C@@H]1C | 0.711% [at 12.4 µM] (inactive) | –
C/C(CCN1CCCCc2nc(C)c(C)cc21)=N\O[C@@H](C)c1cn([C@@H]2COC[C@@H]2O)nn1 | 3.53% [at 12.4 µM] (inactive) | –
CC(=O)Oc1c2c(c3c(c1CC=C(C)C)O[C@@]14C(=CC5CC1C(C)(C)OC4(C/C=C(\C)C(=O)O)C5=O)C3=O)OC(C)(CCC=C(C)C)C=C2 (some centres not stated) | -15.4% (inactive) | –
CCOc1[nH]n(-c2ccc(Cl)cc2)c(=O)c1C=Nc1ccc(O)cc1 | -10.3% (inactive) | –
C=C1CCN(C(CC(C)C)C(=O)N2CCOCC2)S(=O)(=O)c2ccccc21 (configuration not stated) | -13.3% (inactive) | –
COc1cccc(-c2cc(NCCc3c[nH]c4ccc(OC)cc34)ncn2)c1 | -17% (inactive) | –
Cc1cccc(C)c1NC(=O)NC1=CCCN1C | -6.49% (inactive) | –
CCOC(=O)Cn1c(=O)sc2cccc(Cl)c21 | 0.848% (inactive) | –
COc1ccc(C2(C#N)CCC(C(=O)O)CC2)cc1OC1CCCC1 (configuration not stated) | 3.05% (inactive) | –
CC(=O)OC1C([N+]2(C)CCCCC2)C[C@H]2C3CC[C@H]4C[C@H](OC(C)=O)C([N+]5(C)CCCCC5)CC4(C)C3CCC12C (some centres not stated) | 112% (inactive) | –
O=c1c(CCc2ccccc2)nc2cnc(N3CCNCC3)nc2n1Cc1cccs1 | -4.03% (inactive) | –
C=C[C@](C)(O)CCC1C(=C)CCC2[C@@](C)(CO)CCC[C@@]12C (some centres not stated) | -2.39% (inactive) | –
Clc1ccccc1CSc1nncn2c1cc1occc12 | -3.01% (inactive) | –
CCN1CC=C2C(C#N)=C(N)C(C#N)(C#N)[C@H](c3ccoc3)[C@H]2C1 | – | 28.2 µM (active)
C/C=C/C=N/NC(=O)c1ccncc1 | 2.91% (inactive) | –

SMILES | activity change, negative = inhibition | Potency
COC(=O)c1cc(NC(=O)c2sc3ccccc3c2Cl)cc(C(=O)OC)c1 | -3.91% (inactive) | –
C[C@H]1CC[C@H](C(=O)O)N[C@@H]1c1ccc(C#Cc2ccccc2)cc1 | 6.21% [at 12.4 µM] (inactive) | –
O=C(CSc1nccn1Cc1ccc(Cl)cc1)NCc1ccccc1 | -3.71% (inactive) | –
CCCCC/C=C\C/C=C\C/C=C\CCCCC(=O)NCC(=O)O | -0.391% (inactive) | –
CC1(C)C=CC(=O)[C@]2(C)C1CC(=O)[C@]1(C)C2CC[C@@]2(C)C(c3ccoc3)OC(=O)C3OC321 (some centres not stated) | 0.499% (inactive) | –
COc1c(O)c2c(=O)cc(OC)c3c4c(OC)cc(=O)c5c(O)c(OC)c6c(c(c1C[C@@](C)(O)[C@H]6C(C)=O)c23)c54 | -7.75% (inactive) | –
Cc1ccc(-c2nnc(SCC(=O)NCc3ccccc3)nc2-c2ccc(C)cc2)cc1 | -9.64% (inactive) | –
COc1ccc(C(=O)N2CCC3(CCCN(C(c4ccccc4)c4ccccc4)C3)CC2)cc1 | -11% (inactive) | –
CCOc1ccc(NC(=O)c2ncoc2-c2ccco2)cc1 | -4.8% (inactive) | –
O=c1cc(-c2ccc(O)cc2)oc2c(-c3cc(-c4cc(=O)c5c(O)cc(O)cc5o4)ccc3O)c(O)ccc12 | 0.459% (inactive) | –
C[C@@H]1C[C@H]2[C@@H]3C[C@H](F)C4=CC(=O)C=C[C@@]4(C)[C@]3(F)[C@H](O)C[C@]2(C)[C@@]1(O)C(=O)CO | 2.68% [at 21.4 µM] (inactive) | –
COc1ccccc1CNc1ccnc(-c2c(C)noc2C)n1 | -3.97% (inactive) | –
Cc1c(S(=O)(=O)O)oc2c1C(=O)C(=O)c1c-2ccc2c1CCCC2(C)C | – | 31.6 µM (active)
CCc1nn(CC(=O)NCC(C)c2ccccc2)c(=O)c2cc3occc3n12 (configuration not stated) | 3.04% (inactive) | –
O=C(O)C[C@@H]1NC(=O)[C@H](Cc2ccccc2)NC1=O | 0.405% (inactive) | –
O=C(OCc1ccccc1)c1ccc(O)cc1 | -3.18% (inactive) | –
Cc1ccc(S(=O)(=O)NC(=O)COc2ccccc2C)cc1 | -0.852% (inactive) | –
CCc1c2c(nc3ccc(O)cc13)-c1cc3c(c(=O)n1C2)COC(=O)[C@]3(O)CC | 2.37% (inactive) | –
CS(=O)(=O)c1ccc2nc(NC(=O)c3ccc(Cl)nc3)sc2c1 | – | 17.8 µM (active)
CCOc1ccc(OCC)c(NC(=O)CN(c2ccc(C)cc2)S(=O)(=O)c2c(C)n[nH]c2C)c1 | -16.1% (inactive) | –
Cc1noc(C)c1C(=O)NCCc1ccc(S(N)(=O)=O)cc1 | -0.714% (inactive) | –

SMILES | activity change, negative = inhibition | Potency
Cc1cc(N=Nc2ccc3ccccc3c2)ccc1O | -11% (inactive) | –
N#CCCn1c(=O)c(-c2cc(F)cc(F)c2)nc2cnc(Oc3ccccc3)nc21 | -12.2% (inactive) | –
C=CCN1c2ccccc2[C@]23C[C@@H](C(=O)OC)N(S(=O)(=O)c4ccc([N+](=O)[O-])cc4)C2=NC(C(=O)OC)=C(C(=O)OC)[C@H]13 | -4.61% [at 12.4 µM] (inactive) | –
CCc1ccc(NC(=O)c2cnc3c(-c4ccccc4)c(C)nn3c2C)cc1 | -1.21% (inactive) | –
CC(C)=CC1C(C(=O)O)C1(C)C (configuration not stated) | 0.827% (inactive) | –
CCCC(=O)Nc1ccc(NC(=O)c2sc3ccccc3c2Cl)cc1 | -4.36% (inactive) | –
O=C(c1ccncc1)N1CCC2(CCCN(C(c3ccccc3)c3ccccc3)C2)CC1 | -8.72% (inactive) | –
C=C1C([C@@]2(C)C(OC(C)=O)CC(=O)O[C@@](C)(COC(C)=O)C2CC(=O)OC)C(OC=O)C(OC(=O)C(O)C(C)CC)[C@]2(C)C(c3ccoc3)CC(=O)C12O (some centres not stated) | 2.02% (inactive) | –
O=C(CCOc1ccccc1)N(Cc1cccnc1)c1nc2ccc(Cl)cc2s1 | -2.17% (inactive) | –
COC(=O)[C@@]1(C)C=C[C@@H](Cc2ccccc2)N1C(C)=O | 0.615% (inactive) | –
O=C(Nc1cc(C(=O)Nc2ccc(S(=O)(=O)O)cc2)cc(C(=O)Nc2ccc(S(=O)(=O)O)cc2)c1)Nc1cc(C(=O)Nc2ccc(S(=O)(=O)O)cc2)cc(C(=O)Nc2ccc(S(=O)(=O)O)cc2)c1 | -1.71% (inactive) | –
CCCC[C@@H]1C[C@H]1C(NC(=O)c1ccco1)c1ccc(C(=O)OC)cc1 (some centres not stated) | -7.12% (inactive) | –
COc1ccc(NC(=O)COCc2cc(-c3ccco3)on2)cc1 | 0.68% (inactive) | –
O=C(c1cnccn1)N1CCC[C@@]2(CCN(Cc3ccncc3)C2)C1 | 4.22% (inactive) | –
c1ccc2c(Nc3ccncc3)nc(-c3ccc4c(c3)OCO4)nc2c1 | -15.1% (inactive) | –
CC(C)C(N)C(=O)OCCOCn1cnc2c(=O)[nH]c(N)nc21 (configuration not stated) | -7.58% (inactive) | –
CC(=O)N1CCC2(CCCN(Cc3ccc(C#N)cc3)C2)CC1 | 3.65% (inactive) | –
Cc1ccc(-c2nc(SCc3ccc(Br)cc3)n3[nH]c(=O)cc3n2)cc1 | – | 28.2 µM (active)
COc1cccc([C@@H]2Oc3ccc(Br)cc3C(=O)[C@H]2OC(=O)NCCc2ccc(OC)c(OC)c2)c1 | 1.09% (inactive) | –
CC1(C)OC2CC(=O)OC[C@@]23C1CC(=O)[C@]1(C)C3CC[C@@]2(C)C(c3ccoc3)OC(=O)C3O[C@@]321 (some centres not stated) | -17.7% (inactive) | –
